Laboratory results published in PubChem BioAssay AID1159580 (chemical genetic matrix, 2015).
In all, about 5,500 compounds went through this assay and about 2,000 (36%) were called active. Inconclusive results (about 18%) are left out. Cut-off read from the data, not from the text of the source: active = normalized growth mostly below about 0.91 (no sharp cut-off); inconclusive = no clear call, values can overlap the other calls; inactive = mostly above about 0.92. The list shows a part of the results.

Assay: chemical genetic growth profiling, strain panel (AID 1159580);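 note: tested at 20 µM; growth read once vehicle control cultures reached saturation at 30 °C; 1 = growth at the plate median or of vehicle wells; lower values mean less growth of the strain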
Conditions: growth OD

Measured: normalized growth

CCn1cc(C(=O)O)c(=O)c2cc(F)c(N3CCNCC3)nc21
inactive: S. cerevisiae deletion strains, locus YJR066W, strain TOR1, hits give low values 0.976 | S. cerevisiae deletion strains, locus YJR075W, strain HOC1, hits give low values 1.01 | S. cerevisiae deletion strains, locus YKL009W, strain mrt4, hits give low values 1.01 | S. cerevisiae deletion strains, locus YKL068W, hits give low values 1.01 | S. cerevisiae deletion strains, locus YKL085W, strain MDH1 (second series), hits give low values 1.01 | S. cerevisiae deletion strains, locus YKL085W, strain MDH1, hits give low values 1.01 | S. cerevisiae deletion strains, locus YKL160W, strain elf1, hits give low values 1 | S. cerevisiae deletion strains, locus YKL190W, strain CNB1, hits give low values 1.02 | S. cerevisiae deletion strains, locus YKR001C, strain vps1, hits give low values 1.02 | S. cerevisiae deletion strains, locus YKR026C, strain gcn3, hits give low values 0.989 | S. cerevisiae deletion strains, locus YKR091W, strain srl3, hits give low values 0.983 | S. cerevisiae deletion strains, locus YLL001W, strain dnm1, hits give low values 0.991 | S. cerevisiae deletion strains, locus YLL026W, hits give low values 0.992 | S. cerevisiae deletion strains, locus YLL041C, strain sdh2, hits give low values 0.964 | S. cerevisiae deletion strains, locus YLR027C, strain aat2, hits give low values 0.989 | S. cerevisiae deletion strains, locus YLR039C, strain RIC1, hits give low values 1.01 | S. cerevisiae deletion strains, locus YLR058C, strain SHM2, hits give low values 1.02 | S. cerevisiae deletion strains, locus YLR102C, strain apc9, hits give low values 1.01 | S. cerevisiae deletion strains, locus YLR113W, strain HOG1, hits give low values 1.08 | S. cerevisiae deletion strains, locus YLR221C, strain rsa3, hits give low values 0.984 | S. cerevisiae deletion strains, locus YLR258W, strain gsy2, hits give low values 0.987 | S. cerevisiae deletion strains, locus YLR262C, strain YPT6 (second series), hits give low values 0.945 | S. cerevisiae deletion strains, locus YLR262C, strain YPT6, hits give low values 1.03 | S. cerevisiae deletion strains, locus YLR268W, strain sec22, hits give low values 1.01 | S. cerevisiae deletion strains, locus YLR320W, strain mms22, hits give low values 0.999 | S. cerevisiae deletion strains, locus YLR330W, strain CHS5, hits give low values 1.01 | S. cerevisiae deletion strains, locus YLR342W, strain FKS1 (second series), hits give low values 1.03 | S. cerevisiae deletion strains, locus YLR342W, strain FKS1, hits give low values 0.981 | S. cerevisiae deletion strains, locus YLR357W, strain rsc2, hits give low values 0.897 | S. cerevisiae deletion strains, locus YLR370C, strain arc18, hits give low values 0.975 | S. cerevisiae deletion strains, locus YLR371W, strain rom2, hits give low values 1.02 | S. cerevisiae deletion strains, locus YLR384C, strain iki3, hits give low values 0.983 | S. cerevisiae deletion strains, locus YLR418C, strain cdc73, hits give low values 1.01 | S. cerevisiae deletion strains, locus YML016C, strain PPZ1, hits give low values 1.01 | S. cerevisiae deletion strains, locus YML032C, strain rad52, hits give low values 1.02 | S. cerevisiae deletion strains, locus YML120C, strain ndi1, hits give low values 0.983 | S. cerevisiae deletion strains, locus YML124C, strain tub3, hits give low values 1.01 | S. cerevisiae deletion strains, locus YMR058W, strain fet3, hits give low values 0.982 | S. cerevisiae deletion strains, locus YMR078C, strain ctf18, hits give low values 1 | S. cerevisiae deletion strains, locus YMR125W, strain sto1, hits give low values 0.973 | S. cerevisiae deletion strains, locus YMR129W, hits give low values 0.981 | S. cerevisiae deletion strains, locus YMR205C, strain PFK2, hits give low values 1.01 | S. cerevisiae deletion strains, locus YMR223W, strain ubp8, hits give low values 1.02 | S. cerevisiae deletion strains, locus YMR231W, strain pep5, hits give low values 0.991 | S. cerevisiae deletion strains, locus YMR307W, strain GAS1, hits give low values 1.02 | S. cerevisiae deletion strains, locus YNL067W, strain RPL9B, hits give low values 1 | S. cerevisiae deletion strains, locus YNL071W, strain lat1, hits give low values 0.968 | S. cerevisiae deletion strains, locus YNL153C, strain GIM3, hits give low values 0.99 | S. cerevisiae deletion strains, locus YNL183C, strain NPR1, hits give low values 0.982 | S. cerevisiae deletion strains, locus YNL209W, strain ssb2, hits give low values 0.971 | S. cerevisiae deletion strains, locus YNL233W, strain BNI4, hits give low values 0.978 | S. cerevisiae deletion strains, locus YNL248C, strain rpa49, hits give low values 0.989 | S. cerevisiae deletion strains, locus YNL250W, strain rad50, hits give low values 1.03 | S. cerevisiae deletion strains, locus YNL271C, strain bni1, hits give low values 1.02 | S. cerevisiae deletion strains, locus YNL298W, strain CLA4, hits give low values 1.01 | S. cerevisiae deletion strains, locus YNL307C, strain MCK1, hits give low values 1.02 | S. cerevisiae deletion strains, locus YNL322C, strain KRE1 (second series), hits give low values 0.976 | S. cerevisiae deletion strains, locus YNR049C, strain mso1, hits give low values 0.981 | S. cerevisiae deletion strains, locus YNR052C, strain pop2, hits give low values 1.02 | S. cerevisiae deletion strains, locus YOL006C, strain TOP1, hits give low values 1.02 | S. cerevisiae deletion strains, locus YOL012C, strain htz1 1.02 | S. cerevisiae deletion strains, locus YOL147C, strain pex11, hits give low values 1.02 | S. cerevisiae deletion strains, locus YOR001W, strain rrp6, hits give low values 0.987 | S. cerevisiae deletion strains, locus YOR061W, strain CKA2, hits give low values 1.02 | S. cerevisiae deletion strains, locus YOR069W, strain VPS5, hits give low values 1.01 | S. cerevisiae deletion strains, locus YOR070C, strain gyp1, hits give low values 0.993 | S. cerevisiae deletion strains, locus YOR080W, strain dia2, hits give low values 0.993 | S. cerevisiae deletion strains, locus YOR083W, strain WHI5, hits give low values 0.99 | S. cerevisiae deletion strains, locus YOR106W, strain vam3, hits give low values 0.988 | S. cerevisiae deletion strains, locus YOR136W, strain idh2, hits give low values 1.01 | S. cerevisiae deletion strains, locus YOR144C, strain elg1, hits give low values 1.01 | S. cerevisiae deletion strains, locus YOR184W, strain ser1, hits give low values 1.02 | S. cerevisiae deletion strains, locus YOR231W, strain MKK1, hits give low values 1.05 | S. cerevisiae deletion strains, locus YOR265W, strain rbl2, hits give low values 0.986 | S. cerevisiae deletion strains, locus YOR270C, strain vph1, hits give low values 0.991 | S. cerevisiae deletion strains, locus YOR290C, strain snf2, hits give low values 0.961 | S. cerevisiae deletion strains, locus YOR316C, strain cot1, hits give low values 1.02 | S. cerevisiae deletion strains, locus YPL051W, strain arl3, hits give low values 0.994 | S. cerevisiae deletion strains, locus YPL078C, strain atp4, hits give low values 0.984 | S. cerevisiae deletion strains, locus YPL106C, strain sse1, hits give low values 0.947 | S. cerevisiae deletion strains, locus YPL240C, strain hsp82, hits give low values 0.977 | S. cerevisiae deletion strains, locus YPL241C, strain CIN2, hits give low values 1.01 | S. cerevisiae deletion strains, locus YPL256C, strain CLN2, hits give low values 1.04 | S. cerevisiae deletion strains, locus YPR119W, strain clb2, hits give low values 1.01 | S. cerevisiae deletion strains, locus YPR141C, strain kar3, hits give low values 1.01 | S. cerevisiae deletion strains, locus YPR163C, strain tif3, hits give low values 1.03 | S. cerevisiae deletion strains, locus YPR167C, strain met16, hits give low values 1.01 | S. cerevisiae deletion strains, strain wtn01, hits give low values 1.01 | S. cerevisiae strains, strain wild type, hits give low values 1.02
